# Tau fluor counter = counter-screen for tau fibril formation inhibitors. tau K18 P301L Alexa594 fluorescence, heparin fibrillization. Potency, µM (series often up to 57.7 µM), for inactives: at the highest dose activity change, negative = decrease. hit rate 0.93% among 280,000; note: nearly all actives have a fitted effect of over 55% in size
#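 Human K18 P301L tau (15 uM unlabeled plus 0.24 uM Alexa 594-labeled, final) in 100 mM sodium acetate pH 7 was mixed with compound and 20 uM heparin and incubated 6 hr at 37 C.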
# PLK1 PBD block = PLK1 (human) polo-box domain binding inhibition; Plk1 PBD binding of FITC phosphopeptide, fluorescence polarization; Potency, µM, without a hit: max response, negative = inhibition, hits mostly inhibitors; hit rate 2.8% among 360,000; AID 720504; note: series mostly up to about 57 µM; nearly all actives have a fitted effect of over 65% in size
# VDR inhibitor = blocks the human vitamin D receptor. VDR-SRC2-3 peptide fluorescence polarization, 2 h. Potency, µM, for the others: max response, negative = inhibition, usual class: inhibitors. hit rate 0.93% among 400,000. AID 504847
# Target sequence (P11473 whole entry, looked up): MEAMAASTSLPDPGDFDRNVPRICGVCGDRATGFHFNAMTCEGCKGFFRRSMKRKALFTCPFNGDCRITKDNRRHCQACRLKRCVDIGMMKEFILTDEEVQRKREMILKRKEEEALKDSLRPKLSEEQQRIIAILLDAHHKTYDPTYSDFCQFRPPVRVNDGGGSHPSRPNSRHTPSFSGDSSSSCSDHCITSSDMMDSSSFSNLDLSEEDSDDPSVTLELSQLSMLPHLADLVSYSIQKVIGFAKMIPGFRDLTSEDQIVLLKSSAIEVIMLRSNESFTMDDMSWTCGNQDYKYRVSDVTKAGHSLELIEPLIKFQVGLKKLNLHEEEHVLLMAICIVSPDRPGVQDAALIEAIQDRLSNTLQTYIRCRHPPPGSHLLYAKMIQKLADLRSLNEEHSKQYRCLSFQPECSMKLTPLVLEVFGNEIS
#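 Compounds are added to VDR with labelled SRC2-3 coactivator peptide and held 2 h at room temperature. Inhibition of the VDR–peptide interaction is then read as a change in fluorescence polarization.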
# Tau ThT inhib = inhibitors of human tau fibril formation, thioflavin T binding; recombinant tau K18 P301L (four-repeat tau fragment), heparin-induced fibrillization, ThT fluorescence; Potency, µM (doses to about 57.4 µM), for the others: at the top dose activity, negative = inhibition, most hits filed as inhibitors; hit rate 2.1% among 270,000; AID 1460; note: nearly all actives have a fitted effect of over 55% in size
# Target sequence (P10636 561-689 P618L limits assumed): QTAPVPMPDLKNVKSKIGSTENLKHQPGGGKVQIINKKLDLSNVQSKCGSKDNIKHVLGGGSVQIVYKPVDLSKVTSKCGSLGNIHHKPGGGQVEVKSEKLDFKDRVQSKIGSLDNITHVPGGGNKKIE
#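 In this qHTS, human K18 P301L tau is incubated with compound and heparin for 6 hr at 37 C, and Thioflavin T fluorescence then reports fibril load.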
# Sfp inh = inhibitors of Bacillus subtilis Sfp phosphopantetheinyl transferase. hit rate 3.5% among 310,000. Potency, µM, for the others: largest response in the series, negative = inhibition, usual class: inhibitors. Biochemical Sfp PPTase activity, qHTS. Q9F4F7;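 note: the enzyme is Sfp with the accession as filed and its product quenches rhodamine fluorescence; 0% = enzyme reaction without inhibitor and -100% = no enzyme wells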
#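 After 15 min at room temperature with compound, 15 nM Sfp received 5 uM rhodamine-CoA plus 12.5 uM BHQ-2-ybbR (50 mM Hepes pH 7.6, 10 mM MgCl2). Rate came from the fluorescence difference over 30 min, ex 525/em 598 nm.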
# Tau fibril FP = tau fibrillization inhibition (FP) | hit rate 0.39% among 280,000 | K18 P301L tau heparin fibrillization, Alexa594 FP, 6 h | P10636 | Potency, µM (top dose mostly 57.7 µM), for the others: at the highest dose activity, negative = inhibition, most hits filed as inhibitors; note: nearly all actives have a fitted effect of over 55% in size
#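 K18 P301L tau (15 uM unlabeled/0.24 uM Alexa 594-labeled, final) + compound + heparin 20 uM final; 100 mM NaOAc pH 7; 6 hr 37 C; ThT 30 uM final added, 1 hr RT; FP ex 555/em 632 nm.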
# An asterisk follows results filed as active; ? = inconclusive; . = no result shown; [ ] = remark or other dose. Only some compounds are listed: those with a hit (about 6% of all), similar ones and a draw of the others. Calls come from the whole dose curve; as a rule, active = well fitted curve in the direction sought with a large enough effect; inconclusive = small, poorly fitted or top-dose-only effect, or another doubt; inactive = no such curve, though single readings can be large; an effect the other way counts as inactive or inconclusive. Unless noted, % is set by controls: 0 for no effect and ±100 for the full control effect; potency is the fitted concentration of half-maximal effect.
SMILES,Tau fluor counter,PLK1 PBD block,VDR inhibitor,Tau ThT inhib,Sfp inh,Tau fibril FP
Oc1cccc(/C=N/n2c(C3CCCCC3)n[nH]c2=S)c1,.,?,-2%,.,-7%,.
O=c1cc(-c2ccccc2Cl)oc2c(NS(=O)(=O)c3cc(Cl)cc(Cl)c3O)ccc(O)c12,?,15µM*,32µM*,22µM*,-17%,32µM*
O=C(CCc1ccc(S(=O)(=O)NCc2ccccc2)cc1)N1CCN(Cc2ccc3c(c2)OCO3)CC1,-15%,-7%,-9%,-23%,1%,-5%
Cc1ccc(S(=O)(=O)N(CC(=O)NCc2ccccn2)c2ccc(Cl)cc2)cc1,.,-1%,-19%,.,13%,.
C(=N\Nc1ccccn1)/c1ccc(N2CCOCC2)cc1,-4%,-18%,-24%,?,40µM*,?
COc1ccc(S(=O)(=O)/N=C2/NC(=O)/C(=C\c3cc(OC)c(OC)cc3[N+](=O)[O-])S2)cc1,?,-27%,-15%,22µM*,20%,-3%
O=c1nc(N2CCOCC2)ccn1-c1nc(-c2ccccc2)sc1-c1ccccc1,4%,30µM*,-9%,-3%,-5%,-2%
CC(/C=C1\SC(=S)N(NC(=O)c2ccncc2)C1=O)=C\c1ccccc1,?,-23%,?,10µM*,45µM*,-13%
Cc1cc2c(cc1NC(=O)c1ccccc1C)n(C)c(=O)c(=O)n2C,-5%,.,7%,-7%,.,-3%
CCOc1ccc(NC(=S)NC(=O)c2ccco2)cc1,-18%,-8%,-7%,?,56µM*,2%
N#CCCN(C(=S)NC(=O)c1cccs1)c1ccccc1F,.,19µM*,?,.,.,.
O=C(c1ccc(-c2ccc([N+](=O)[O-])cc2)o1)N1CCCC(C(F)(F)F)C1 (stereo not given),.,-16%,-9%,.,.,.
COc1cc(S(=O)(=O)NCc2ccccn2)ccc1Cl,.,24µM*,?,.,7%,.
Cc1ccc(-c2nnc3sc(C4COc5ccccc5O4)nn23)cc1 (stereo not given),4%,-10%,2%,-16%,1%,5%
O=c1c2ccccc2n(Cc2ccccc2Cl)c(=O)n1CCc1ccccc1,-13%,.,-3%,-5%,.,-8%
Oc1ccc(NCc2ccccc2OCc2ccc(Cl)cc2)cc1,?,.,?,14µM*,.,-15%
CCOc1ccc(NC(c2ccccn2)c2oc(CO)cc(=O)c2O)cc1 (stereo not given),-11%,?,?,?,3.2µM*,-9%
CC(C)(C)c1ccc(-c2csc(NNC3=NCCCCC3)n2)cc1,?,?,?,16µM*,50µM*,?
NS(=O)(=O)c1ccc(N/N=C/c2ccc(C(=O)O)cc2)c([N+](=O)[O-])c1,-20%,5%,7%,11µM*,?,-4%
C/C=C\C1=C(CO)C(=O)[C@@H]2OC2C1=O (stereo not given in full),?,.,.,3.5µM*,3.2µM*,?
CCc1ccccc1N(C)C(=O)c1nn(C)c2c1CSc1ccccc1-2,-2%,.,11%,-2%,.,-3%
O=C1NC(=Nc2ccccc2)/C(=C/c2ccco2)S1,?,-9%,-11%,22µM*,22µM*,-9%
COc1ccc(NC(=O)c2cc3c(-c4ccc(OC)c(OC)c4)nn(C)c3s2)cc1OC,3.5µM*[quencher],1%,21%,?,14%,-2%
N#Cc1cc2c(nc1SCc1ccccc1)CCCCC2,-14%,3.8µM*,-21%,0%,-14%,-1%
CCCn1c2ccc(C)cc2c2n[nH]c(=S)nc21,.,27µM*,-15%,.,40µM*,.
SMILES,Tau fluor counter,PLK1 PBD block,VDR inhibitor,Tau ThT inhib,Sfp inh,Tau fibril FP
CN(C)CCC(=O)C(Cc1ccccc1)c1ccccc1 (stereo not given),.,4.7µM*,45µM*,.,.,.
O=C(N/N=C/c1ccc(N2CCOCC2)cc1)c1ccccc1OCCOc1ccccc1,?,3µM*,?,?,-3%,-8%
Cc1cccc(N(C)S(=O)(=O)c2csc(C(N)=O)c2)c1,.,-1%,5%,.,6%,.
COc1cc(OC)cc(C(=O)NCCSC2CCCCC2)c1,-8%,5%,9%,2%,8%,-5%
C=CCSc1nc2sc3c(c2c(=O)n1CC=C)CCc1ccccc1-3,-9%,-24%,-3%,-3%,45µM*,-2%
O=C(NCCc1ccccc1)c1cc2sccc2n1Cc1ccc(F)cc1,-22%,.,-13%,-6%,.,-17%
O=C(O)c1ccccc1NS(=O)(=O)c1ccc(NNC(=S)Nc2ccc(OC(F)F)cc2)c([N+](=O)[O-])c1,10µM*[quencher],11µM*,?,7.1µM*,?,25µM*
O=C(NCc1cccs1)c1ccc2c(c1)N(Cc1ccccc1Cl)C(=O)c1ccccc1S2,1%,.,8%,14%,.,-15%
Cc1cc(C)c2c(CC(=O)Nc3ccc(S(=O)(=O)N4CCCC(C)C4)cc3)coc2c1 (stereo not given),?,.,11%,12%,.,14µM*
NS(=O)(=O)c1ccc(N=Nc2c(O)c(C(=O)O)cc3ccccc23)cc1,?,0%,-25%,5µM*,?,?
COc1ccc(C=C2C(=O)c3ccccc3C2=O)cc1O,-30%,19µM*,-7%,8.9µM*,-18%,-6%
O=C(c1cccn1-c1nnc(N2CCCCC2)s1)N1CCN(c2ccccc2)CC1,-12%,.,7%,-16%,.,4%
CC[N+]1(C)CCC(O)(c2ccc(OC)cc2)C(C(=O)c2ccc(OC)cc2)C1 (stereo not given),.,6.7µM*,?,.,.,.
COc1ccc(NC2CCCN(C(=O)C3=NN(C)C(=O)CC3)C2)cc1OC (stereo not given),.,-4%,11%,.,14%,.
Cc1ccsc1/C=N/Nc1nc2ccccc2[nH]1,?,0%,-19%,?,0%,1%
O=C(COc1ccc([N+](=O)[O-])cc1)Nc1ccc2c(c1)nc1n2CCOC1,.,3µM*,?,.,4%,.
O=C(NCc1cc(C(F)(F)F)cc(C(F)(F)F)c1)c1cc(-c2cc(F)ccc2OCC2CCCO2)n[nH]1 (stereo not given),.,11%,.,.,.,.
O=C(O)c1ccc(Nc2cc(Cl)c3nonc3c2[N+](=O)[O-])cc1,?,4.7µM*,20µM*,7.1µM*,35µM*,-2%
CC(C)CCOc1ccc(C(=O)NN2C(=O)NC3(CCCCC3)C2=O)cc1,.,-8%,-20%,.,.,.
O=C1NC(=S)S/C1=C/c1ccc(N2CCOCC2)o1,-9%,57%,?,-3%,?,11%
O=C(Nc1cccc(C(=O)O)c1)/C(=C\c1ccco1)NC(=O)c1ccccc1,.,-23%,-8%,.,-16%,.
CCOC(=O)c1c(-c2ccc(F)cc2)csc1NC(=O)C1CC=CCC1C(=O)O (stereo not given),0%,24µM*,?,-17%,40µM*,2%
